Where “and” joins values, the source holds several entries; their conditions need not be identical. Equal values may be shown once. Inconclusive results are not listed. Calls of active or inactive are those of the source. Unless noted, calls follow the shape of the dose curve; as a rule, active = well fitted curve in the direction sought with a large enough effect; inconclusive = small, poorly fitted or top-dose-only effect, or another doubt; inactive = no such curve, though single readings can be large; an effect the other way counts as inactive or inconclusive.
Tests used:
[1] = Cell Viability - Jurkat (AID 426;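 active = dose-dependent loss of cell ATP signal giving a full or clear fitted curve, ranked by lower potency value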; also: potency is read from the fitted curve at half-maximal effect); conditions: qHTS
Method in brief: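 Jurkat (clone E6-1, human T-cell leukemia) cells, 5000/well in complete medium, were exposed to compound for 40 hr at 37 °C. Viability was read as intracellular ATP by CellTiter-Glo luminescence; AC50 came from Hill fits of concentration-response data.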

[2] = Cell Viability - Hek293 (AID 427;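 active = compounds whose dose-response curve shows a full or clear partial loss of cell viability, called from curve shape rather than a numeric limit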;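 also: potency is read from the fitted curve at half-maximal effect; cells exposed to compound for 40 hours at 37 °C before reading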); conditions: qHTS
Method in brief: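 Luminescent ATP content (CellTiter-Glo, 20 min at room temperature) was measured after a 40 hr, 37 °C compound exposure of HEK293 cells. AC50 values came from Hill-equation fits of qHTS concentration-response data normalized to DMSO and 100 uM tamoxifen.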

[3] = Cellular Toxicity (caspase-3) H-4-II-E (AID 663); conditions: H-4-II-E rat hepatoma, scaled: DMSO 0%, 100 µM tamoxifen 100%; series mostly up to 92.2 µM;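 also: cells exposed to compound for 16 hr before readout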
Method in brief: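 Luminescence from caspase-cleaved aminoluciferin substrate, read 20 min after reagent addition, reports caspase 3/7 activation in rat H-4-II-E cells after 16 hr compound exposure. Normalized to DMSO (basal) and 100 uM tamoxifen (100%); AC50 from Hill fits.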

[4] = Cellular Toxicity (caspase-3) N2a (AID 665); conditions: N2a cells, luminescence, normalized: DMSO 0%, 10 µM staurosporine 100%; at 92.2 µM (top of the series);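 also: compound exposure lasted 16 h at 37 °C before readout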
Method in brief: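 Mouse N2a neuroblastoma cells (1500/well) were treated with compounds for 16 h at 37 °C, then caspase-3/7 activity was read by Caspase-Glo luminescence after 1 h at room temperature. Data were normalized to DMSO and 10 uM staurosporine; AC50 from Hill fits.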

[5] = MultiTox-Fluor Cytotoxicity Assay - LYMP1-001 - Dead Cells (AID 946); conditions: LYMP1-001 lymphoblastoid cells, dead-cell protease fluorescence; series mostly up to 92.2 µM
Method in brief: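 Cytotoxicity as increased dead-cell protease fluorescence (bis-AAF-R110, 485/520 nm), read 60 min after MultiTox-Fluor reagent. Human lymphoblastoid line exposed 16 h; Hill-fitted AC50, with DMSO as 0% and 15 uM tetraoctylammonium bromide as 100%.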

[6] = Cell Viability - LYMP1-002 - Assay at 16 hr (AID 948); conditions: LYMP1-002 lymphoblastoid cell viability; series mostly up to 92.2 µM;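 also: 0% = DMSO alone and full effect = 92 µM tetraoctylammonium bromide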
Method in brief: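 In this qHTS, lymphoblastoid LYMP1-002 cells (human) receive compounds for 16 hr at 37 C. Viability is taken from CellTiter-Glo ATP luminescence, and AC50 derives from standard Hill fits.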

[7] = MultiTox-Fluor Cytotoxicity Assay - LYMP1-003 - Dead Cells (AID 961); conditions: LYMP1-003 lymphoblastoid cells, dead-cell protease fluorescence; series mostly up to 92.2 µM; also: nearly all actives have a fitted effect of over 70% in size
Method in brief: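 Dead-cell protease release, detected as bis-AAF-R110 fluorescence at 485/520 nm, was measured in LYMP1-003 cells after 16 h compound treatment at 37 C. AC50 values came from Hill-modeled qHTS curves normalized to DMSO (0%) and 15 uM tetraoctylammonium bromide (100%).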

[8] = Cell Viability - LYMP1-003 - Assay at 24 hr (AID 963); conditions: LYMP1-003 lymphoblastoid cell viability; series mostly up to 92.2 µM;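 also: plate controls were DMSO only for no effect and tetraoctylammonium bromide positive control for full effect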
Method in brief: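 Human lymphoblastoid LYMP1-003 cells (2500/well) were rested 5 hr at 37 C, then exposed to compounds in complete medium for 24 hr at 37 C. Cellular ATP was quantified by CellTiter-Glo luminescence, and AC50 values came from Hill fits of concentration-response data.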

[9] = Cell Viability - LYMP2-011 (AID 969); conditions: LYMP2-011 lymphoblastoid cells viability; series mostly up to 92.2 µM;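 also: 0% = DMSO only and full inhibition = 92 µM tetraoctylammonium bromide; nearly all actives have a fitted effect of over 60% in size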
Method in brief: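 Human lymphoblastoid cells (2500/well) were plated in complete medium, preincubated 5 hr at 37 C, then exposed to compounds for 24 hr at 37 C. Intracellular ATP was read by CellTiter-Glo luminescence, and AC50 came from Hill-equation concentration-response fits.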

[10] = Cell Viability - LYMP2-013 (AID 970); conditions: LYMP2-013 lymphoblastoid cells viability; series mostly up to 92.2 µM;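 also: 0% = DMSO only and full inhibition = tetraoctylammonium bromide control; nearly all actives have a fitted effect of over 55% in size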
Method in brief: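 Human lymphoblastoid cells, 2500/well, were preincubated 5 hr at 37 C, then treated with compounds for 24 hr at 37 C in complete medium. Intracellular ATP was read by CellTiter-Glo luminescence; AC50 from Hill-equation fits of concentration-response data.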

[11] = Cell Viability - LYMP2-023 (AID 975); conditions: LYMP2-023 lymphoblastoid cell viability; series mostly up to 92.2 µM;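 also: cellular ATP measured by luciferase luminescence as viability proxy; plate controls were DMSO only for no effect and 92 µM tetraoctylammonium bromide control for full effect; nearly all actives have a fitted effect of over 55% in size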
Method in brief: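 Human lymphoblastoid cells (2500/well) were preincubated 5 hr at 37 C, then exposed to compounds for 24 hr at 37 C in complete medium. Cellular ATP was read by CellTiter-Glo luminescence, and AC50 came from Hill-equation fits.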

[12] = Cell Viability - LYMP2-025 (AID 976); conditions: LYMP2-025 lymphoblastoid cell viability; series mostly up to 92.2 µM;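 also: plate controls were DMSO only for no effect and tetraoctylammonium bromide control for full effect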
Method in brief: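 Human lymphoblastoid LYMP2-025 cells (2500/well) were pre-incubated 5 hr at 37 C, then treated with compounds for 24 hr at 37 C in complete medium. Viability was read as intracellular ATP by CellTiter-Glo luminescence; AC50 from Hill fits.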

[13] = Cell Viability - LYMP2-006 (AID 978); conditions: LYMP2-006 lymphoblastoid cell viability, qHTS; series mostly up to 92.2 µM; also: % is scaled to controls: 0 for no effect and ±100 for the full control effect; nearly all actives have a fitted effect of over 60% in size
Method in brief: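 In this cytotoxicity screen, the human lymphoblastoid line grew in complete medium with test compounds for 24 hr at 37 C. Cellular ATP served as the viability signal.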

[14] = Cell Viability - LYMP2-008 (AID 980); conditions: LYMP2-008 lymphoblastoid cell viability, qHTS; series mostly up to 92.2 µM; also: % is scaled to controls: 0 for no effect and ±100 for the full control effect; nearly all actives have a fitted effect of over 60% in size
Method in brief: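 Human lymphoblastoid cells (2500/well) were plated, held 5 hr at 37 C, then exposed to compounds for 24 hr at 37 C in complete medium. Intracellular ATP was read by CellTiter-Glo luminescence; AC50 from Hill-fitted concentration-response.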

[15] = Cell Viability - LYMP2-018 (AID 985); conditions: LYMP2-018 lymphoblastoid cells, viability (qHTS); series mostly up to 92.2 µM;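 also: compound exposure lasted 24 hr at 37 °C; plate controls were DMSO only for no effect and tetraoctylammonium bromide at 92 µM for full effect; nearly all actives have a fitted effect of over 50% in size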
Method in brief: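 Human lymphoblastoid cells (2500/well) were pre-incubated 5 hr at 37 C, then exposed to compounds for 24 hr at 37 C in complete medium. Viability was read as intracellular ATP by CellTiter-Glo luminescence; AC50 values came from Hill-equation fits.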

[16] = Cell Viability - LYMP2-026 (AID 989); conditions: LYMP2-026 lymphoblastoid cell viability, qHTS; series mostly up to 92.2 µM; also: % is scaled to controls: 0 for no effect and ±100 for the full control effect; nearly all actives have a fitted effect of over 50% in size
Method in brief: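 Human lymphoblastoid cells (2500/well) in complete medium were preincubated 5 hr at 37 C, then exposed to compounds for 24 hr at 37 C. Cellular ATP was read by CellTiter-Glo luminescence; AC50 from Hill-equation fits of concentration-response data.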

[17] = Cell Viability - LYMP1-002 - Assay at 24 hr (AID 993); conditions: LYMP1-002 lymphoblastoid cells viability; series mostly up to 92.2 µM; also: % is scaled to controls: 0 for no effect and ±100 for the full control effect
Method in brief: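 Human lymphoblastoid LYMP1-002 cells, 2500/well in complete medium, were treated with compounds for 24 h at 37 C; intracellular ATP was read by CellTiter-Glo luminescence. AC50 values came from Hill-equation fits of qHTS concentration-response data.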

[18] = qHTS assay for small molecule agonists of the antioxidant response element (ARE) signaling pathway measured by Nrf2-dependant transcriptional activity - cell viability counter screen (AID 720653; active = well fitted curve in the direction sought with a large enough effect in the repeat runs; an effect the other way counts as inactive or inconclusive; also: % is scaled to controls: 0 for no effect and ±100 for the full control effect); conditions: ARE-bla HepG2 viability, CellTiter-Glo ATP luminescence, 16 h; stronger effect = lower value
Method in brief: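 ARE-bla HepG2 cells (2,000/well) rested 5 hrs at 37C/5% CO2, then exposed to compounds in DMSO for 16 hrs. Viability was read in the same wells as intracellular ATP by luminescence, 30 min at room temperature after reagent addition.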

[19] = qHTS assay for cell viability of HEK293 cells (AID 743288); conditions: ATP luminescence (CellTiter-Glo), 18 h; max response: stronger effect = lower value; also: % is scaled to controls: 0 for no effect and ±100 for the full control effect; nearly all actives have a fitted effect of over 50% in size
Method in brief: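 Luminescent ATP quantitation served as the viability read-out. Cells (parental HEK293, 2,000/well) received compounds after at least 5 h at 37 C and were exposed for 18 h before a 30 min room-temperature reagent step.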

[20] = qHTS assay for cell viability of the p53RE-bla HCT-116 cell line (AID 743292); conditions: p53RE-bla HCT-116 viability, ATP luminescence, 16 h; series mostly up to 95 µM; also: % is scaled to controls: 0 for no effect and ±100 for the full control effect; nearly all actives have a fitted effect of over 55% in size
Method in brief: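 ATP-based luminescence, 16 h compound exposure at 37 C, p53RE-bla HCT-116 cells at 4,000/well.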

c1ccc(-c2ccccc2)cc1
inactive: Potency [1] > 92 µM | Potency [2] > 92 µM | outcome [3] | caspase-3 activation [4] -1.9% | Potency [5] | Potency [6] | Potency [7] | Potency [8] | Potency [9] | Potency [10] | Potency [11] | Potency [12] | Potency [13] | Potency [14] | Potency [15] | Potency [16] | Potency [17] | max response [18] -4.39% and -5.27% | max response [19] 8.08% and -1.75% | Potency [20]

CCN(CC)c1ccccc1
inactive: Potency [1] > 92 µM | Potency [2] > 92 µM | outcome [3] | caspase-3 activation [4] -1.42% | Potency [5] | Potency [6] | Potency [7] | Potency [8] | Potency [9] | Potency [10] | Potency [11] | Potency [12] | Potency [13] | Potency [14] | Potency [15] | Potency [16] | Potency [17] | max response [18] 7.99% | max response [19] -9.99% | Potency [20]

C[C@]12CC[C@H]3[C@@H](CCC4=CC(=O)CC[C@@]43C)[C@@H]1CC[C@@H]2O
inactive: Potency [1] > 92 µM | Potency [2] > 92 µM | outcome [3] | caspase-3 activation [4] 3.16% | Potency [5] | Potency [6] | Potency [7] | Potency [8] | Potency [9] | Potency [10] | Potency [11] | Potency [12] | Potency [13] | Potency [14] | Potency [15] | Potency [16] | Potency [17] | max response [18] -2.92% | max response [19] -9.57% | Potency [20]

COC1=CC(=O)O[C@@H](/C=C/c2ccc3c(c2)OCO3)C1
inactive: outcome [3] | caspase-3 activation [4] -17.2% | Potency [5] | Potency [6] | Potency [7] | Potency [8] | Potency [9] | Potency [10] | Potency [11] | Potency [12] | Potency [13] | Potency [14] | Potency [15] | Potency [16] | Potency [17] | max response [18] -10.1% | max response [19] -22% | Potency [20]

Cc1ccccc1N
inactive: Potency [1] > 92 µM | Potency [2] > 92 µM | outcome [3] | caspase-3 activation [4] -5.28% and -1.86% | Potency [5] | Potency [6] | Potency [7] | Potency [8] | Potency [9] | Potency [10] | Potency [11] | Potency [12] | Potency [13] | Potency [14] | Potency [15] | Potency [16] | Potency [17] | max response [18] -8.44% and 1.06% | max response [19] -10.9% and 0.49% | Potency [20]

O=NN(c1ccccc1)c1ccccc1
inactive: Potency [1] > 92 µM | Potency [2] > 92 µM | outcome [3] | caspase-3 activation [4] 0.181% | Potency [5] | Potency [6] | Potency [7] | Potency [8] | Potency [9] | Potency [10] | Potency [11] | Potency [12] | Potency [13] | Potency [14] | Potency [15] | Potency [16] | Potency [17] | max response [18] -4.67% and 8.95% | max response [19] -0.72% and 1.61% | Potency [20]

Oc1ccc(Cl)cc1Cl
inactive: Potency [1] > 92 µM | Potency [2] > 92 µM | outcome [3] | caspase-3 activation [4] -0.627% | Potency [5] | Potency [6] | Potency [7] | Potency [8] | Potency [9] | Potency [10] | Potency [11] | Potency [12] | Potency [13] | Potency [14] | Potency [15] | Potency [16] | Potency [17] | max response [18] -19.8% and -1.01% | max response [19] 3.78% and -2.5% | Potency [20]

Clc1cccc(C(Cl)(Cl)Cl)n1
inactive: Potency [1] > 92 µM | Potency [2] > 92 µM | outcome [3] | caspase-3 activation [4] -0.536% | Potency [5] | Potency [6] | Potency [7] | Potency [8] | Potency [9] | Potency [10] | Potency [11] | Potency [12] | Potency [13] | Potency [14] | Potency [15] | Potency [16] | Potency [17] | max response [18] 1.86% and -5.38% | max response [19] 8.34% and -7.37% | Potency [20]

Cc1ccc2ccccc2c1
inactive: Potency [1] > 92 µM | Potency [2] > 92 µM | outcome [3] | caspase-3 activation [4] -4.52% | Potency [5] | Potency [6] | Potency [7] | Potency [8] | Potency [9] | Potency [10] | Potency [11] | Potency [12] | Potency [13] | Potency [14] | Potency [15] | Potency [16] | Potency [17] | max response [18] -3.38% | max response [19] 2.28% | Potency [20]

CC(C)(C)OOC(C)(C)C
inactive: Potency [1] > 92 µM | Potency [2] > 92 µM | outcome [3] | caspase-3 activation [4] 0.408% | Potency [5] | Potency [6] | Potency [7] | Potency [8] | Potency [9] | Potency [10] | Potency [11] | Potency [12] | Potency [13] | Potency [14] | Potency [15] | Potency [16] | Potency [17] | max response [18] -1.66% | max response [19] 1.9% | Potency [20]

O=C(Cl)/C=C/C(=O)Cl
inactive: Potency [1] > 92 µM | Potency [2] > 92 µM | outcome [3] | caspase-3 activation [4] -4.67% | Potency [5] | Potency [6] | Potency [7] | Potency [8] | Potency [9] | Potency [10] | Potency [11] | Potency [12] | Potency [13] | Potency [14] | Potency [15] | Potency [16] | Potency [17] | max response [18] 3.07% | max response [19] 1.49% | Potency [20]

From PubChem BioAssay (NCATS)
